# Sampled rows, rich in hits. Any-hit rate of the full collection: about 2.8%.
# Pol beta inh – qHTS Assay for Inhibitors of DNA Polymerase Beta | 340,000 compounds, 1.3% hits | Pol beta primer extension/strand displacement, fluorescence kinetic | AID 485314, 2010 | Potency, µM (highest dose often 114 µM), for inactives: top-dose activity change, negative = inhibition, most hits filed as inhibitors; also: potency is read from the fitted curve at half-maximal effect; % is scaled to controls: 0 for no effect and ±100 for the full control effect
#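 Values derive from four-parameter Hill fits of normalized kinetic data: reads at 0 and 10 min following addition of 50 nM substrate to 10 nM Pol beta preincubated 15 min with compound.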
# PI5P4K alpha inh – qHTS for Inhibitors of phosphatidylinositol 5-phosphate 4-kinase (PI5P4K); AID 652105, 2013; Phosphatidylinositol 5-phosphate 4-kinase type-2 alpha (Homo sapiens), P48426; max response, %; 330,000 compounds, 1.2% hits; PI5P4Kalpha enzyme, ADP-Glo luminescence, 60 min; stronger effect = lower value; active = max response of -50% or lower; inconclusive = between -30% and -50%; inactive = -30% or higher; also: value at the top dose of about 77 µM; % is scaled to controls: 0 for no effect and ±100 for the full control effect
#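 Compounds were pin-transferred onto PI5P4Kalpha and substrate in HEPES pH 7.4 buffer with EGTA, CHAPS and 5% DMSO. ATP (5 microM final) started the reaction, which ran 60 minutes at room temperature before ADP-Glo detection.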
# POLI inh – qHTS for Inhibitors of Polymerase Iota; Pol iota fluorescent replication assay, 10 min; 390,000 compounds, 1% hits; AID 588590, 2011; DNA polymerase iota (Homo sapiens), Q9UNA4; Potency, µM (top dose mostly 115 µM), for the others: at the highest dose activity, negative = inhibition, actives largely listed as inhibitors; also: potency is read from the fitted curve at half-maximal effect
# Target sequence (Q9UNA4 whole entry, looked up): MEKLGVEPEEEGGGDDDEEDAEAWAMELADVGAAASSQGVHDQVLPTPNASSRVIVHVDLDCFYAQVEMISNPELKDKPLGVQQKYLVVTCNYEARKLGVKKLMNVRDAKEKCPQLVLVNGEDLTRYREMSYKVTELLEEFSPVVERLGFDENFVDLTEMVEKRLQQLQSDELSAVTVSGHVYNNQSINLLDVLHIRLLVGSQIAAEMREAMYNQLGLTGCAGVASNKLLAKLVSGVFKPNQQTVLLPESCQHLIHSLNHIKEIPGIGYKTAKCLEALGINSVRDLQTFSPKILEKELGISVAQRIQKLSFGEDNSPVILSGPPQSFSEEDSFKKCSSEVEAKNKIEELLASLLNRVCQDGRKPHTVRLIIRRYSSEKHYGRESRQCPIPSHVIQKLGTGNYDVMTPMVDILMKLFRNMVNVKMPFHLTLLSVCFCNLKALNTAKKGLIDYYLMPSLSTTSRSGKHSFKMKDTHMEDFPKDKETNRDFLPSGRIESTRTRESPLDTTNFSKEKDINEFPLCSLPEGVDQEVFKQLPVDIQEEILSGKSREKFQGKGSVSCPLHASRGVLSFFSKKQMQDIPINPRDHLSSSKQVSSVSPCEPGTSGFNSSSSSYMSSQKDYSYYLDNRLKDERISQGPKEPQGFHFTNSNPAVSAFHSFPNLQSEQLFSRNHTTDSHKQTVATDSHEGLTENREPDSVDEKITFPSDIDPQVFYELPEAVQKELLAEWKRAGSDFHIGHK
#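 Fluorescent replication assay read twice, at 0 min and 10 min after adding 50 nM (final) substrate. Enzyme (10 nM) and compounds were first incubated 15 min at room temperature; enzyme-free buffer wells were negative controls.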
# Pol eta inh-1 – qHTS for Inhibitors of Polymerase Eta; 390,000 compounds, 1.2% hits; DNA polymerase eta (Homo sapiens), Q9Y253; Potency, µM (top dose mostly 114 µM), for the others: top-dose activity change, negative = inhibition, hits mostly inhibitors; recombinant Pol eta, fluorescent DNA replication assay; also: potency is read from the fitted curve at half-maximal effect; % is scaled to controls: 0 for no effect and ±100 for the full control effect
#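 Pol eta at 10 nM preincubated with compounds 15 min at room temperature; reaction started with fluorescent substrate (50 nM final) and read kinetically at 0 and 10 min.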
# POLK inh – qHTS for Inhibitors of Polymerase Kappa; Potency, µM (series often up to 107 µM), without a hit: at the top dose activity, negative = inhibition, usual class: inhibitors; AID 588579, 2011; DNA polymerase kappa (Homo sapiens), Q9UBT6; 400,000 compounds, 0.53% hits; purified Pol kappa, fluorescent DNA synthesis assay, 10 min; also: potency is read from the fitted curve at half-maximal effect; % is scaled to controls: 0 for no effect and ±100 for the full control effect
#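 Readout: fluorescence, taken kinetically at 0 and 10 min. Conditions: 10 nM Pol kappa, 15 min RT compound preincubation, 50 nM substrate final. Controls: enzyme-free buffer wells.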
# FEN1 inh-1 – qHTS Assay for the Inhibitors of Human Flap endonuclease 1 (FEN1) | Recombinant FEN1 flap cleavage, fluorescence, 15 min | Potency, µM (series often up to 114 µM), without a hit: at the top dose activity change, negative = inhibition, usual class: inhibitors | 390,000 compounds, 0.35% hits | AID 588795, 2011; also: potency is read from the fitted curve at half-maximal effect; % is scaled to controls: 0 for no effect and ±100 for the full control effect; nearly all actives have a fitted effect of over 65% in size
#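 Read-out was taken twice, immediately and after 15 min, following addition of 50 nM substrate to 10 nM FEN1 that had sat with test compound for 15 min at room temperature. Curves came from a four-parameter Hill model.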
# Pol eta inh-2 – qHTS for Inhibitors of Polymerase Eta: Confirmatory Assay for Cherry-picked Compounds; shares compounds with Pol eta inh-1; Pol eta primer extension, TAMRA/BHQ fluorescence, 10 min; Potency, µM, usual class: inhibitors; 2,600 compounds, 64% hits; AID 720502, 2013; also: potency is read from the fitted curve at half-maximal effect
# FEN1 inh-2 – qHTS Assay for the Inhibitors of FEN1: Confirmatory Assay for Cherry-picked Compounds. 880 compounds, 79% hits. Potency, µM, most hits filed as inhibitors. FEN1 flap cleavage, TAMRA/BHQ2 fluorogenic DNA substrate. shares compounds with FEN1 inh-1. AID 720498, 2013; also: potency is read from the fitted curve at half-maximal effect; nearly all actives have a fitted effect of over 60% in size
# ADP-Glo counter – qHTS for Inhibitors of PI5P4K: ADP-Glo counter assay; shares compounds with PI5P4K alpha inh; ADP-Glo detection counter-screen, luciferase luminescence, no enzyme; Potency, µM (highest dose often 76.9 µM), without a hit: top-dose activity change, negative = inhibition, most hits filed as inhibitors; 1,100 tested, under 10 active; AID 743285, 2014
# Active calls of the source: *; ? = inconclusive; . = no result given; [ ] = another dose, or the depositor's remark. Unless noted, calls follow the shape of the dose curve; as a rule, active = well fitted curve in the direction sought with a large enough effect; inconclusive = small, poorly fitted or top-dose-only effect, or another doubt; inactive = no such curve, though single readings can be large; an effect the other way counts as inactive or inconclusive.
SMILES,Pol beta inh,PI5P4K alpha inh,POLI inh,Pol eta inh-1,POLK inh,FEN1 inh-1,FEN1 inh-2,others
Cn1c(N)c(C(=O)COC(=O)c2ccc([N+](=O)[O-])o2)c(=O)n(C)c1=O,-3%,2,50µM*,89µM*,-26%,?,8.5*,
Cc1cc(C)cc(OCC(O)CN2CCC(CN3C(=O)c4cccc5cccc(c45)C3=O)CC2)c1 (stereo unspecified),3%,-4,17%,?,-12%,?,?,
C[C@@H](C(=O)NCc1ccccc1)[C@@H]1C[C@@]1(C)[C@@H](NC(=O)OCc1ccccc1)c1ccccc1,4%,-3,-2%,-16%,10%,4%,.,
CN(C(=O)c1ccc(Br)o1)C1CCS(=O)(=O)C1 (stereo unspecified),11%,?,9%,-5%,5%,4%,.,ADP-Glo counter=4%
Cc1cc(NC(=O)CN2CCN(C)CC2)no1,7%,-51*,16%,-8%,-2%,?,.,ADP-Glo counter=3%
Cc1cc(C(=O)Nc2sccc2C#N)c2ccccc2n1,2%,-73*,?,45µM*,-38%,-15%,.,Pol eta inh-2=?;ADP-Glo counter=1%
CCOC(=O)c1cc2c(=O)n3ccccc3nc2n(Cc2ccco2)c1=NC(=O)c1c(F)cccc1Cl,8%,.,?,-18%,?,-29%,?,
Cc1ccccc1OCC(=O)N/N=C/c1sc(=O)n(Cc2cccc(C(=O)O)c2)c1Cl,?,-3,?,?,-18%,9%,.,Pol eta inh-2=?
O=C(ONC(=O)C1CCCCC1C(=O)NOC(=O)c1ccccc1)c1ccccc1 (stereo unspecified),.,3,3%,-22%,-3%,18µM*,13*,
NC(=O)c1c(NC(=O)C2c3ccccc3Oc3ccccc32)sc2c1CCCCC2,45µM*,-54*,?,35µM*,-28%,2%,.,Pol eta inh-2=?;ADP-Glo counter=4%
Cc1ccc(S(=O)(=O)ON2C(=O)c3cccc4cccc(c34)C2=O)cc1,-11%,-2,13%,-10%,8%,18µM*,38*,
COc1ccc(C(=O)N2CCC2(C)C(=O)O)cc1F (stereo unspecified),.,?,.,.,.,.,.,ADP-Glo counter=2%
CSc1cccc(NC(=O)c2cnn3ccccc23)c1,5%,-63*,58%,-5%,-31%,1%,.,ADP-Glo counter=-1%
COc1cc(/C=C2\SC(=Nc3ccccc3OC)NC2=O)ccc1O,15%,?,-10%,-26%,-10%,?,.,
O=C(Nc1ccc(F)cc1F)C1CCN(S(=O)(=O)c2ccc3[nH]c(=O)ccc3c2)CC1,-11%,.,16%,-19%,-4%[60.1 µM],0%,.,
COCCCNC(=O)c1cccn2c(=O)c3cc4ccccc4cc3nc12,3%,.,18%,?,-12%,?,?,
C/C(=C(/CCO)SS/C(CCO)=C(\C)N(C=O)Cc1cnc(C)nc1N)N(C=O)Cc1cnc(C)nc1N,.,.,.,.,6%[19.4 µM],.,.,
Cc1ccccc1N1CC(C(=O)Nc2nnc(SCC(=O)Nc3nccs3)s2)CC1=O (stereo unspecified),50µM*,?,?,?,-26%,-1%,.,ADP-Glo counter=-9%
Cc1ccccc1/C=N/Nc1nc2ccccc2c(=O)n1O,-28%,-14,15%,?,-2%,40µM*,43*,
Nc1ncnc2[nH]c(=O)[nH]c12,.,.,.,.,-1%[60.1 µM],.,.,
CC(=O)NCCNc1nc(-c2ccccc2CN(C)C)nc2ccccc12,.,.,.,.,-4%[60.1 µM],.,.,
COc1ccc(OC)c(CCNC(=O)Cn2nc(C)c3c(C)n(-c4ccc(C)cc4)nc3c2=O)c1,?,-3,?,-18%,?,?,?,
CN(C)S(=O)(=O)c1cccc(C(=O)Nc2ccccc2C(=O)NC2CC2)c1,.,-4,16%,-10%,-11%,-13%,.,
COc1ccc2nc(-c3ccco3)c(-c3ccco3)nc2c1,22µM*,-58*,?,3.2µM*,?,?,.,ADP-Glo counter=-3%
COc1ccc(CNc2nc(N)nc3nc[nH]c23)cc1,.,.,16%,.,-9%,-11%,.,
SMILES,Pol beta inh,PI5P4K alpha inh,POLI inh,Pol eta inh-1,POLK inh,FEN1 inh-1,FEN1 inh-2,others
Cc1ccc([C@H]2C(C(=O)O)=CC[C@@H](c3ccc(C(C)C)cc3)N2S(=O)(=O)c2ccc(C)cc2)cc1,.,-19,?,?,-35%,-8%,.,
CCOC(=O)C1CCN(C(=O)COC(=O)c2ccc([N+](=O)[O-])o2)CC1,.,-4,50µM*,79µM*,-4%,?,11*,
CNc1c(NS(=O)(=O)c2ccc(C3CCCCC3)cc2)c(=O)oc2ccccc12,17%,0,3%,-10%,4%,2%,.,
O=C(Nc1ccc2nc(-c3ccco3)c(-c3ccco3)nc2c1)N1CCN(c2ccccn2)CC1,1.6µM*,-91*,3.2µM*,3.2µM*,28µM*,?,.,Pol eta inh-2=?;ADP-Glo counter=0%
c1ccc2c(N3CCNCC3)nc(-c3ccc4c(c3)OCO4)nc2c1,.,.,.,.,-10%[60.1 µM],.,.,
COc1ccccc1-[n+]1c(C)cc(/C=C2\Sc3ccccc3N2C)cc1C,?,-10,-12%,?,?,?,38*,
CNC(=O)c1nc(C)n(-c2ccc(Cl)cc2Cl)n1,-17%,-93*,61%,-3%,0%,-2%,.,ADP-Glo counter=-7%
O=C(CC1C(=O)NCCN1CC1CCCCC1)NCc1cc(F)ccc1F (stereo unspecified),2%,-63*,59%,-15%,2%,0%,.,ADP-Glo counter=6%
Cc1nc2c(nnn2Cc2ccccc2)c(=O)[nH]1,0%,-88*,-10%,0%,-26%,-15%,.,ADP-Glo counter=2%
COC(=O)c1cc2sccc2n1CC(=O)Nc1ccc(C)cc1C,-29%,.,13%,-4%,-13%,-5%,.,
COc1ccc(OC)c(N(CC(=O)NCCSCc2ccc(C)cc2)S(C)(=O)=O)c1,43%,2,66%,-2%,-12%,-3%,.,
